According to PubChem BioAssay (NCI):
The panel holds about 83,000 compounds, 20% with a hit somewhere; the sample as a whole holds those more often.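 In brief: 96-well plates, 48 h treatment, single concentration, percent growth endpoint.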 The source made the active and inactive calls. How the source made its calls: active means growth percent below 10; inactive means the rest.

Columns and labels:
Experiment in all cases: NCI-60 one-dose screen, 48 h (100 = growth as untreated, 0 = no growth, -100 = all killed)
T-47D breast = details: 10 µM
BT-549 breast = details: 10 µM unless noted
MDA-MB-435 melanoma = details: 10 µM unless noted
SW-620 colon = details: 10 µM unless noted
MCF7 breast = details: 10 µM unless noted
HCT-116 colon = details: 10 µM unless noted
KM12 colon = details: 10 µM unless noted
HCC-2998 colon = details: 10 µM unless noted

Measured: growth

Cc1ccc2nc(NC(=O)CSC(=S)N3CCN(C)CC3)sc2c1
inactive: T-47D breast 105% | BT-549 breast 97.4% | MDA-MB-435 melanoma 101% | SW-620 colon 106% | MCF7 breast 93% | HCT-116 colon 97.2% | KM12 colon 111%

CC(C)OC1=C(Cl)C(=O)c2ccccc2C1=O
active: T-47D breast -24.6%
inactive: BT-549 breast 59.7% | MDA-MB-435 melanoma 97.3% | SW-620 colon 56.6% | MCF7 breast 73.2% | HCT-116 colon 39.4% | KM12 colon 41.2%

Cc1ccc(N=c2nc3sc4c(C)ccc(C)c4n3c(N)c2C#N)cc1
inactive: T-47D breast 90.8% | BT-549 breast 97.2% | MDA-MB-435 melanoma 110% | SW-620 colon 105% | MCF7 breast 88.3% | HCT-116 colon 94.4% | HCC-2998 colon 110% | KM12 colon 97.7%

O=C1C(OCCOc2ccccc2)=C(OCCOc2ccccc2)C(=O)c2ccccc21
inactive: T-47D breast 78.2% | BT-549 breast 27.4% | MDA-MB-435 melanoma 75.8% | SW-620 colon 45.1% | MCF7 breast 64% | HCT-116 colon 26% | KM12 colon 57.8%

COc1ccc(-c2csc3c2-n2cccc2C3=O)cc1O
inactive: T-47D breast 79.6% | SW-620 colon 20.2%
active: BT-549 breast -26.2% | MDA-MB-435 melanoma -57.1% | MCF7 breast 5.97% | HCT-116 colon -9.12% | KM12 colon -2.75%

O=C(N/N=C/c1ccc(F)cc1)c1[nH]c2ccc(I)cc2c1-c1ccccc1
inactive: T-47D breast 48.4% | BT-549 breast 20.1% | SW-620 colon 33.3% | MCF7 breast 14.3% | HCT-116 colon 14.8%
active: MDA-MB-435 melanoma -24% | KM12 colon 5.42%

COc1ccc(Sc2ccc3[nH]c(=O)nc(N)c3c2)cc1
inactive: T-47D breast 94.3% | BT-549 breast 98.9% | MDA-MB-435 melanoma 99.8% | SW-620 colon 101% | MCF7 breast 100% | HCT-116 colon 99.9% | KM12 colon 108%

CSc1nnc(-c2sc3nnc(-c4ccccc4)c(-c4ccccc4)c3c2O)o1
inactive: T-47D breast 75% | BT-549 breast 74.1% | MDA-MB-435 melanoma 88.4% | SW-620 colon 92.5% | MCF7 breast 83.5% | HCT-116 colon 60.9% | KM12 colon 72.9%

CC(=O)Nc1ccc(S(=O)(=O)N/N=C\c2ccc(Cl)c(Cl)c2)cc1
inactive: T-47D breast 86.7% | BT-549 breast 99.7% | MDA-MB-435 melanoma 105% | SW-620 colon 99.7% | MCF7 breast 95.6% | HCT-116 colon 101% | KM12 colon 107%

COc1ccc(-c2cc(=O)oc3c4c(ccc23)OCN(Cc2ccc(F)cc2)C4)cc1
inactive: T-47D breast 62.8% | BT-549 breast 66% | MDA-MB-435 melanoma 59.6% | SW-620 colon 66.2% | MCF7 breast 48.8% | HCT-116 colon 39.6% | KM12 colon 79.4%

O=[N+]([O-])c1ccc(C=C2C(Cl)=C(Cl)C(Cl)=C2Cl)cc1
inactive: T-47D breast 47.8% | BT-549 breast 97.7% | MDA-MB-435 melanoma 76.1% | MCF7 breast 34.8% | KM12 colon 73.7%
active: SW-620 colon -59.9% | HCT-116 colon -11%

CON=C1C[C@]2(C[C@@H]3C[C@@H](C/C=C(\C)C[C@@H](C)/C=C/C=C4\CO[C@@H]5[C@H](O)C(C)=C[C@@H](C(=O)O3)[C@]45O)O2)O[C@H](/C(C)=C/C(C)C)[C@H]1C
inactive: T-47D breast 29.7% | BT-549 breast 89.2% | MDA-MB-435 melanoma 43.7% | SW-620 colon 34.5% | MCF7 breast 42% | HCT-116 colon 17.8% | HCC-2998 colon 48.7% | KM12 colon 33.4%

CCOc1ccc(/C=N\N2CCCCCC2)cc1OCC
inactive: T-47D breast 99.1% | BT-549 breast 96.2% | MDA-MB-435 melanoma 53.2% | SW-620 colon 114% | MCF7 breast 96% | HCT-116 colon 99.5% | KM12 colon 103%

O=C1/C(=C/c2ccc(Oc3ccccc3)cc2)N=C(c2ccccc2)N1CCc1cccs1
inactive: T-47D breast 83.9% | BT-549 breast 74.9% | MDA-MB-435 melanoma 89.7% | SW-620 colon 80.1% | MCF7 breast 81.8% | HCT-116 colon 57.1% | HCC-2998 colon 96.6% | KM12 colon 97.6%

O=c1oc2ccccc2cc1-c1csc(N=Nc2c(O)[nH]c3ccc(Cl)cc23)n1
inactive: T-47D breast 98.8% | BT-549 breast 99% | MDA-MB-435 melanoma 98.9% | SW-620 colon 103% | MCF7 breast 93.5% | HCT-116 colon 107% | HCC-2998 colon 104% | KM12 colon 108%

CC(=O)Nc1ccc(Sc2ccc([N+](=O)[O-])o2)cc1
inactive: BT-549 breast 32.6% | MCF7 breast 26.9% | KM12 colon 56.8%
active: T-47D breast -34.3% | MDA-MB-435 melanoma 9.62% | SW-620 colon -76.5% | HCT-116 colon -82%

Cc1cc(=O)oc2c1ccc1oc(C(=O)c3ccccc3)c(C)c12
inactive: T-47D breast 76.3% | BT-549 breast 101% | MDA-MB-435 melanoma 95.8% | SW-620 colon 92.2% | MCF7 breast 69.4% | HCT-116 colon 83.5% | KM12 colon 73.2%

O=[N+]([O-])c1cc2c(cc1Br)C1C(C3C2C(Cl)(Cl)C(Cl)=C(Cl)C3(Cl)Cl)C(Cl)(Cl)C(Cl)=C(Cl)C1(Cl)Cl (stereo unspecified)
inactive: T-47D breast 90.8% | BT-549 breast 93.1% | MDA-MB-435 melanoma 103% | SW-620 colon 115% | MCF7 breast 91.5% | HCT-116 colon 89.7% | HCC-2998 colon 93.4% | KM12 colon 106%

COc1ccc(S(=O)(=O)c2ccc(C(N)=O)cc2)cc1NC(=O)c1[nH]c(C)c2c1CCCCC2=O
inactive: T-47D breast 34.4% | BT-549 breast 58.6% | MDA-MB-435 melanoma 28.6% | SW-620 colon 68.4% | MCF7 breast 23.1% | HCT-116 colon 60% | HCC-2998 colon 66% | KM12 colon 65.4%

COc1cccc(C2CC(=O)Nc3cc4c(cc32)OCO4)c1OC (stereo unspecified)
inactive: T-47D breast 87.5% | BT-549 breast 101% | MDA-MB-435 melanoma 97% | SW-620 colon 105% | MCF7 breast 94.8% | HCT-116 colon 93.6% | KM12 colon 91.6%

Oc1ccc2ccccc2c1C1NN=C(c2ccccc2)S1 (stereo unspecified)
inactive: T-47D breast 20.7% | BT-549 breast 19.5% | MDA-MB-435 melanoma 29.4% | SW-620 colon 40.4% | MCF7 breast 17.2% | HCT-116 colon 16% | KM12 colon 23.3%

O=C(COc1cccc(/C=C2\COc3ccccc3C2=O)c1)c1ccccc1
inactive: T-47D breast 75.3% | BT-549 breast 45.5% | MDA-MB-435 melanoma 43.1% | KM12 colon 31.6%
active: SW-620 colon -81.7% | MCF7 breast 7.63% | HCT-116 colon 3.67%

COc1cc(C2CC(=O)Nc3c2ccc2ccccc32)cc(Br)c1OC (stereo unspecified)
active: MDA-MB-435 melanoma -55.5% | MCF7 breast 9.65%
inactive: T-47D breast 51.2% | BT-549 breast 10.9% | SW-620 colon 20% | HCT-116 colon 11.2% | KM12 colon 16.2%

C=C(C)COC(=O)c1ccccc1C(=O)OCC1(C)CO1 (stereo unspecified)
inactive: T-47D breast 102% | BT-549 breast 102% | MDA-MB-435 melanoma 106% | SW-620 colon 105% | MCF7 breast 104% | HCT-116 colon 105% | KM12 colon 112%

COc1ccc(/C=C(\C#N)c2ccc(OC)cc2)cc1
inactive: T-47D breast 47.4% | BT-549 breast 95% | SW-620 colon 38.6% | MCF7 breast 36.8% | HCT-116 colon 55.4% | KM12 colon 28.4%
active: MDA-MB-435 melanoma 2.31%

CCC(=O)Nc1nnc(Cc2ccc(OC)c(OC)c2)s1
inactive: SW-620 colon 33.8% | MCF7 breast 15.1% | KM12 colon 36.3%
active: T-47D breast -18.7% | BT-549 breast -66.8% | MDA-MB-435 melanoma -52% | HCT-116 colon -68.2%

CCOC(=O)C(CC(c1ccccc1)N1CCCCC1)[N+](=O)[O-] (stereo unspecified)
inactive: T-47D breast 59.1% | BT-549 breast 94.8% | MDA-MB-435 melanoma 93.7% | MCF7 breast 63.3% | HCT-116 colon 54.8% | HCC-2998 colon 108% | KM12 colon 37.8%

O=C1NC(=S)S/C1=C\c1cccc([N+](=O)[O-])c1
inactive: T-47D breast 90.2% | BT-549 breast 81.2% | MDA-MB-435 melanoma 93.7% | MCF7 breast 87.8% | HCT-116 colon 93.2% | HCC-2998 colon 87.4% | KM12 colon 103%

CS(=O)(=O)Nc1cccc(C(=O)NCc2ccc(N3CCOCC3)cc2)c1
inactive: T-47D breast 95.4% | BT-549 breast 95.6% | MDA-MB-435 melanoma 105% | MCF7 breast 99% | HCT-116 colon 101% | HCC-2998 colon 106% | KM12 colon 97.1%

FCOC(C(F)(F)F)C(F)(F)F
inactive: T-47D breast 97.9% | BT-549 breast 103% | MDA-MB-435 melanoma 103% | MCF7 breast 101% | HCT-116 colon 103% | HCC-2998 colon 104% | KM12 colon 103%

Cc1ccc(S(=O)(=O)c2ccc3[nH]c(=O)[nH]c(=O)c3c2)cc1
inactive: T-47D breast 90.9% | BT-549 breast 92.4% | MDA-MB-435 melanoma 116% | SW-620 colon 105% | MCF7 breast 91.5% | HCT-116 colon 90.9% | KM12 colon 106%

CCN(CC)CCCNc1ccc(C)c2sc3ccccc3c(=O)c12
inactive: T-47D breast 43.7% | BT-549 breast 76.5% | HCT-116 colon 17.5% | KM12 colon 33.2%
active: MDA-MB-435 melanoma -85.7% | MCF7 breast -67.1% | HCC-2998 colon -49.2%

O=C(COc1ccc(/C=C2\CSc3ccccc3C2=O)cc1)c1ccc(Cl)cc1
inactive: T-47D breast 94.8% | BT-549 breast 110% | MDA-MB-435 melanoma 95.6% | SW-620 colon 115% | MCF7 breast 114% | HCT-116 colon 94.1% | KM12 colon 106%

O=S(=O)(/N=C1C=C/C(=N\S(=O)(=O)c2ccccc2)c2ccccc2\1)c1ccccc1
active: MDA-MB-435 melanoma 0.648%
inactive: T-47D breast 93.1% | BT-549 breast 104% | SW-620 colon 112% | MCF7 breast 84.1% | HCT-116 colon 94.5% | KM12 colon 101%

Clc1nc(-c2ccccn2)nc2sc3c(c12)CCCCCC3
inactive: T-47D breast 42.2% | BT-549 breast 85.1% | MDA-MB-435 melanoma 91.4% | MCF7 breast 54% | HCT-116 colon 84.5% | HCC-2998 colon 63.4% | KM12 colon 91.6%
